Activity calls are given as the source filed them. Where a call stands in place of a potency, no number is given. The call rests on the fitted dose curve; in most records, active means well fitted curve in the direction sought with a large enough effect in the repeat runs; inconclusive means weak or mixed curves; inactive means flat fitted curve, though single readings scatter.
assay: qHTS assay to test for compound auto fluorescence at 460 nm (blue) in HepG2 cells (AID 720687); conditions: autofluorescence 405/460 nm, 1 h; series mostly up to 91.3 µM
Excerpt: U.S. Tox21 Program National Center for Advancing Translational Sciences [NCATS] NIH Chemical Genomics Center [NCGC] U.S. Environmental Protection Agency [EPA] National Institutes of Environmental Health Sciences [NIEHS] National Toxicology Program [NTP] U.S. Food and Drug Administration [FDA] Tox21 Assay Overview: Compound auto fluorescence often interferes with screening of the compound library against various biological targets and signaling pathways. Some of these compounds may have fluorophoric properties. Such properties may interfere with the assay outputs resulting in false positives and/or negatives. To decrease such complications and ensure the compound activities are relevant in terms of biological response, the Tox21 10K compound library was screened for auto fluorescence. From the fluorophores used as reporter signals in our screening assays, the auto fluorescence equivalencies of compounds against three fluorophores have been evaluated: Triamterene, Fluorescein and Rose Bengal sodium for blue, green and red fluorescence, respectively. The fluorescence intensities were measured using Excitation/Emission wavelengths at 405/460nm, 485/535nm and 540/590nm for blue, green and red labels, respectively. This assay includes the blue fluorescence data.
Tox21 Assay Protocol Summary: 2,000 HepG2 cells in 5 uL of culture medium (MEM containing 10% FBS) per well were dispensed into black wall/clear bottom 1536-well plates using a Multidrop Combi Dispenser (ThermoFisher Scientific, Waltham, MA). The assay plates were incubated overnight at 37 C to allow cell attachment to the well bottom, followed by the transfer of 23 nL compound or DMSO vehicle by a pintool work station (Kalypsys , San Diego, CA). After the assay plates were incubated for 1 hr at 37 C and 5% CO2, fluorescence intensities in the assay plates were measured by an Envision (PerkinElmer, Shelton, CT) plate reader using three labels for measuring blue, green and red fluorescence at […] 460, 535 and 590 nm respectively.
Potency means the concentration at half of the fitted maximal effect; tags describe the fitted curve by direction and shape or compound fluorescence and quenching.

| Structure (SMILES) | Potency | fluorescence, % of fluorescent control |
| --- | --- | --- |
| O=C1CC2(CCCC2)CC(=O)N1CCCCN1CCN(c2ncccn2)CC1 | inactive |  |
| CNC1(C)C2CCC(C2)C1(C)C (stereo not given) | inactive |  |
| Cc1cccc2n[nH]nc12 | inactive |  |
| Cc1c(O)cccc1C(=O)N[C@@H](CSc1ccccc1)[C@H](O)CN1C[C@H]2CCCC[C@H]2C[C@H]1C(=O)NC(C)(C)C | inactive |  |
| CCN(CC)c1ccc2c(C)cc(=O)oc2c1 | 39.8 µM [fluorescent] (active) |  |
| COc1ccc(COC(C)=O)cc1 | inactive |  |
| CC(C)(C)NCC(O)c1cc(O)cc(O)c1 (stereo not given) | inactive |  |
| CCN(CC)CCOc1ccc(/C(=C(\Cl)c2ccccc2)c2ccccc2)cc1 | inactive |  |
| CC(=O)CC(=O)Nc1ccc2[nH]c(=O)[nH]c2c1 | inactive |  |
| OCC(CO)N[C@H]1C[C@](O)(CO)[C@@H](O)[C@H](O)[C@H]1O | inactive |  |
| CN(C)c1ccc2nc3ccc(=[N+](C)C)cc-3sc2c1 | inactive |  |
| CCC[C@H](N[C@@H](C)C(=O)N1[C@H](C(=O)O)C[C@@H]2CCCC[C@@H]21)C(=O)OCC | inactive |  |
| CNCCC(Oc1ccc(C(F)(F)F)cc1)c1ccccc1 (stereo not given) | inactive |  |
| CCCCCCCCCCCCCCCCCl |  | -0.0903% [at 18.6 µM] (inactive) |
| Oc1c(Cl)cc(Cl)cc1Sc1cc(Cl)cc(Cl)c1O | inactive |  |
| NC(Cc1ccc(Cl)cc1)C(=O)O (stereo not given) | inactive |  |
| c1ccc2n[nH]nc2c1 | inactive |  |
| Nc1nc(=S)c2[nH]cnc2[nH]1 | inactive |  |
| c1ccc2c(c1)-c1cccc3c1c-2cc1ccccc13 | inactive |  |
| Cc1cccc([N+](=O)[O-])c1C(=O)O | inactive |  |

| Structure (SMILES) | Potency | fluorescence, % of fluorescent control |
| --- | --- | --- |
| CCCCCCCCCCCC[N+](C)(C)C | inactive |  |
| c1ccc2c(c1)CCCC2C1=NCCN1 (stereo not given) | inactive |  |
| COC(=O)c1cccc(C(=O)OC)c1 | inactive |  |
| CCCN[C@H]1CCc2nc(N)sc2C1 | inactive |  |
| CC(C)C(=O)c1c(C(C)C)nn2ccccc12 | inactive |  |
| CC(=O)CC(C)=O | inactive |  |
| NC(=Nc1ccccc1)Nc1ccccc1 | inactive |  |
| CC[C@H]1CN2CCc3cc(OC)c(OC)cc3[C@@H]2C[C@@H]1C[C@H]1NCCc2cc(OC)c(OC)cc21 | inactive |  |
| CCC(=O)/C=C/C1C(C)=CCCC1(C)C (stereo not given) | inactive |  |
| O=Nc1ccc(Nc2ccccc2)cc1 | inactive |  |
| C=CS(=O)(=O)O | inactive |  |
| Nc1nc2ccccc2[nH]1 | inactive |  |
| CCCCCCC(O)CCCCCCCCCCC(=O)O (stereo not given) | inactive |  |
| CC(COc1ccccc1)N(CCCl)Cc1ccccc1 (stereo not given) | inactive |  |
| COc1ccc(Cc2cnc(N)nc2N)cc1OC | inactive |  |
| O=C(O)c1cccc(C(=O)O)c1 | inactive |  |
| O=C(OCc1ccccc1)c1ccc(O)cc1 | inactive |  |
| O=C(O[C@@H]1Cc2c(O)cc(O)cc2O[C@@H]1c1cc(O)c(O)c(O)c1)c1cc(O)c(O)c(O)c1 | inactive |  |
| CCn1c2ccccc2c2cc(N)ccc21 | inactive |  |
| CC(=O)OCCOCCOCCOC(C)=O | inactive |  |

From PubChem BioAssay (Tox21)
